Measurements as given in article PMC6579518.

Each substance was assayed against Large ribosomal subunit protein eL14A (UniProt P36105) (assay: cross-link between two proteins; cross-linking mass spectrometry).
Chain of Large ribosomal subunit protein eL14A (P36105 whole entry): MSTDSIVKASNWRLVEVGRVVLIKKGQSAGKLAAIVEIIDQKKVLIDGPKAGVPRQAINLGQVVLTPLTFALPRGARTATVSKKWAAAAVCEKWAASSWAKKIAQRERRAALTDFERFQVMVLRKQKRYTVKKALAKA

Chain of Large ribosomal subunit protein uL13B, P26785 (P26785 whole entry): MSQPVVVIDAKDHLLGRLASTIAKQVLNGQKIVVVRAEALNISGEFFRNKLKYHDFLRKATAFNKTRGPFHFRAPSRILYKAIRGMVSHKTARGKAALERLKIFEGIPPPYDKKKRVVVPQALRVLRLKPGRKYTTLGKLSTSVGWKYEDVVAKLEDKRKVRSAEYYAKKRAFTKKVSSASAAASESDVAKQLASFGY
Chain of Large ribosomal subunit protein uL13A, P26784 (P26784 whole entry): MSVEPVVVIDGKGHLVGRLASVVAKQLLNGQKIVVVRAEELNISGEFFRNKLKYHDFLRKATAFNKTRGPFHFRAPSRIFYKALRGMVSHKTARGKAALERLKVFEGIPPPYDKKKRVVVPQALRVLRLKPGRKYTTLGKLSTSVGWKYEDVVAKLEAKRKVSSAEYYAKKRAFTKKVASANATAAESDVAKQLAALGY
Chain of Large ribosomal subunit protein eL32, P38061 (P38061 whole entry): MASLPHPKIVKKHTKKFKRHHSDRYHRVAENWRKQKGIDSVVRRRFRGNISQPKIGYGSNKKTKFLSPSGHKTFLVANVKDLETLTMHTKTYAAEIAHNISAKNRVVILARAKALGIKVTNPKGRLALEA

Listed as a hit, yes:
Large ribosomal subunit protein uL13B, P26785
Large ribosomal subunit protein uL13A, P26784
Large ribosomal subunit protein uL30A, P05737

The substances below were run against Ribosome biogenesis protein ALB1 (UniProt P47019) in the same assay as above.
Chain of Ribosome biogenesis protein ALB1 (P47019 whole entry): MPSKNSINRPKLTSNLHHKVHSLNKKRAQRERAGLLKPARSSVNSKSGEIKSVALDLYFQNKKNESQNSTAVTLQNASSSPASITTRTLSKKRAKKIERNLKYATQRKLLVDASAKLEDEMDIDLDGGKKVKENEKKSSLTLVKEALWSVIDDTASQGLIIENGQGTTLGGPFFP

Listed as a hit, yes:
Large ribosomal subunit protein eL6B, P05739
Large ribosomal subunit protein uL24A, P05743
Large ribosomal subunit protein eL32, P38061
